Hedgehog inh: blocks Sonic Hedgehog signaling | AID 2313 | Shh-LIGHT2 Gli-luciferase reporter, 30 h | inhibition, % (no concentration beside the values) | actives 2.1% (n = 22,000);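 active means mean inhibition across valid replicates above about 65%, limit read from the data; inconclusive means mean under the limit, yet half or more replicates past it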;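 further: pathway switched on by Shh-conditioned medium diluted 1 in 25 in low serum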
NOMO-1 viab: STK33 inhibitor candidate reducing NOMO-1 cell viability; NOMO-1 AML viability, CellTiter-Glo luminescence, 72 h; inhibition, % (test concentration not listed); actives 7.5% (n = 37,000); in the data active means inhibition above about 80%; inconclusive means no clear call, values can overlap the other calls
MITF inh: blocks MITF activity; TRPM1 promoter luciferase, luminescence, 24 h; inhibition, % (no concentration beside the values); actives 0.28% (n = 37,000); in the data active means inhibition above about 85%; inconclusive means no clear call, values can overlap the other calls; inactive means below about 68%;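 further: human melanocyte line stably carrying TRPM1 promoter luciferase reporter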
PD-1 reverse act: reversal of PD-1 mediated T-cell inhibition. activation, % (test concentration not listed). 29,000 tested, under 10 active. primary human CD4 T cells, PD-L1 beads, CellTiter-Glo 96 h; call rule not given here;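 further: 0% = median vehicle wells and 100% = positive control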
Numbers without * were called inactive; ? = inconclusive; . = no result shown; ! = not confirmed by another sample. This is a sample that favours compounds with a hit; in the whole collection about 8.1% have one here.

SMILES	Hedgehog inh	NOMO-1 viab	MITF inh	PD-1 reverse act
c1ccc(CSC23CC4CC(CC(C4)C2)C3)cc1	.	57	-2	-3
O=c1c(N2CCOCC2)nnc2sc3ccccc3n12	-23	8	-1	0
Cn1c(=O)c2c(nc(NCC(O)CO)n2Cc2ccc(Cl)cc2)n(C)c1=O (centres undefined)	.	13	0	.
Cc1ccc(S(=O)(=O)N(C)C[C@H]2Oc3ccc(NC(=O)Nc4ccc(C(F)(F)F)cc4)cc3CC(=O)N([C@H](C)CO)C[C@H]2C)cc1	7	115*	23	-3
Cc1ccc(NC(=O)c2cccc(S(=O)(=O)Nc3cccc(C(=O)O)c3)c2)cc1	.	-12	9	.
COc1ccc(S(=O)(=O)Nc2cccc3c2O[C@@H](CN(C)Cc2ccc(C(=O)Nc4ccccc4N)cc2)[C@@H](C)CN([C@@H](C)CO)C3=O)cc1	.	112*	15	-2
C[C@@H]1CN([C@H](C)CO)C(=O)Cc2cc(NC(=O)CCCCCC(=O)Nc3ccccc3N)ccc2O[C@@H]1CN(C)Cc1ccc(Oc2ccccc2)cc1	.	128*	13	-1
C[C@@H]1CN([C@H](C)CO)C(=O)c2cccc(NC(=O)Nc3ccccc3)c2O[C@@H]1CN(C)C(=O)Nc1cccc2ccccc12	-45	105*	-4	0
C[C@H](CO)N1C[C@H](C)[C@H](CN(C)Cc2ccc(Cl)c(Cl)c2)Oc2ccc(NC(=O)Nc3ccccc3)cc2CC1=O	32	116*	29	-1
COC(=O)c1cc(Cc2ccccc2)sc1NC(=O)c1cc(-c2cccnc2)nc2ccccc12	.	9	-5	.
N#Cc1cc(C#N)c(SCCN2CCOCC2)nc1N	.	-8	-35	.
C[C@@H]1CN([C@H](C)CO)C(=O)c2cccc(NC(=O)C3CCCCC3)c2O[C@H]1CN(C)Cc1ccc(Oc2ccccc2)cc1	17	52	31	-2
N#Cc1cc2c(nc1SCC(=O)Nc1cccc(F)c1)CCCC2	.	92*	-28	.
C[C@H](CO)N1C[C@H](C)[C@H](CN(C)C(=O)Nc2ccc(C(F)(F)F)cc2)Oc2c(NC(=O)c3ccc(-c4nccs4)cc3)cccc2C1=O	46	93*	32	-7
CN[C@H]1CC[C@@H](c2ccc(Cl)c(Cl)c2)c2ccccc21	.	107*	7	.
C[C@@H]1CN([C@@H](C)CO)C(=O)c2cccc(NC(=O)Nc3ccc(C(F)(F)F)cc3)c2O[C@@H]1CN(C)S(=O)(=O)c1ccc(Cl)cc1	?	122*	87*	-11
OC(COc1ccc(F)cc1)(c1ccc(Cl)cc1)c1ccc(Cl)cc1	75*	121*	38	-4
COc1cc2c3cc1Oc1c(OC)c(OC)cc4c1[C@@H](Cc1ccc(OC(=O)c5ccc([N+](=O)[O-])cc5)c(c1)Oc1ccc(cc1)C[C@@H]3N(C)CC2)N(C)CC4	-27	98*	-2	-1
C[C@@H]1CN([C@@H](C)CO)C(=O)Cc2cc(NC(=O)Nc3cccc4ccccc34)ccc2O[C@@H]1CN(C)Cc1ccc(Cl)c(Cl)c1	21	129*	47	-5
C[C@@H]1CCCCO[C@@H](CN(C)Cc2ccc(C(F)(F)F)cc2)[C@@H](C)CN([C@H](C)CO)C(=O)c2cc(NS(=O)(=O)c3ccccc3)ccc2O1	.	?	5	-2
CCOC(=O)c1oc2ccc(C=NC(C)(C)C)c(Cl)c2c1C	-66	40	-57	0
CC(C(=O)NC1CCCCC1)N(c1ccc(Cl)cc1)S(C)(=O)=O (centres undefined)	.	6	-4	.
Cc1ccc(S(=O)(=O)Nc2ccc3c(c2)C(=O)N([C@H](C)CO)C[C@@H](C)[C@@H](CN(C)Cc2ccc(-c4ccccc4)cc2)O3)cc1	.	122*	31	-2
CC1=CC2=NC(C(F)(F)F)(C(F)(F)F)NC(=O)N2C=C1	5	-6	-12	0
C[C@@H]1CN([C@@H](C)CO)C(=O)c2cccc(NC(=O)NC3CCCCC3)c2O[C@H]1CN(C)Cc1ccc(C(F)(F)F)cc1	-34	93*	21	-7
SMILES	Hedgehog inh	NOMO-1 viab	MITF inh	PD-1 reverse act
C[C@@H]1CCCCO[C@H](CN(C)C(=O)Nc2ccc(C(F)(F)F)cc2)[C@@H](C)CN([C@H](C)CO)C(=O)c2cc(NS(=O)(=O)c3ccc(Cl)cc3)ccc2O1	44	120*	49	-4
C[C@@H]1CN([C@H](C)CO)C(=O)c2cccc(NS(=O)(=O)c3cccs3)c2O[C@H]1CN(C)Cc1ccc(C(=O)Nc2ccccc2N)cc1	.	44	-11	1
Oc1c(C(Nc2ccccn2)c2ccccn2)cc(Cl)c2cccnc12 (centres undefined)	.	112*	56	.
C[C@@H]1CN([C@H](C)CO)C(=O)c2cc(NC(=O)Nc3ccc(F)cc3)ccc2O[C@H]1CN(C)Cc1ccc(C(F)(F)F)cc1	-13	117*	69	-10
CC12CCC(c3c1nn(-c1ccccc1)c3C(F)(F)F)C2(C)C (centres undefined)	?	123*	24	-5
N#CCC(=O)NC(=O)NC12CC3CC(CC(C3)C1)C2	.	19	2	1
CCn1c(SCC(=O)Nc2cccc(Br)c2)nnc1-c1ccc(C)cc1	.	34	46	.
C[C@H]1CN([C@@H](C)CO)C(=O)Cc2cc(N(C)C)ccc2O[C@H]1CN(C)S(=O)(=O)c1ccc(Cl)cc1	-17	115*	24	0
CC1CCN(CC(O)COc2c(F)cc(Br)cc2F)CC1 (centres undefined)	16	2	0	0
CC(C)(C)c1ccc(SC(=O)c2ccc(OCC(F)(F)F)nc2)cc1	.	-3	1	1
Clc1cccc(Nc2nnc(-c3ccccc3)c3ccccc23)c1	94*	73	66	-18
COc1cc([C@@H]2c3cc4c(cc3[C@@H](OC3OC5COC(C)OC5C(O)C3O)[C@H]3COC(=O)[C@H]23)OCO4)cc(OC)c1O (some centres undefined)	-13	141*	40	-9
C[C@H](CO)N1C[C@H](C)[C@H](CN(C)Cc2ccc(Oc3ccccc3)cc2)Oc2c(NC(=O)c3ccc(-c4nccs4)cc3)cccc2C1=O	43	112*	-4	-3
CCOC(=O)c1c(NC(=O)CSc2nc(C)cc(C(F)(F)F)c2C#N)sc2c1CCCC2	.	-2	9	.
C[C@H](CO)N1C[C@H](C)[C@H](CN(C)Cc2ccc(Oc3ccccc3)cc2)Oc2ccc(NC(=O)Cc3cn(C)c4ccccc34)cc2CC1=O	-5	69	11	-1
C[C@@H]1CN([C@@H](C)CO)C(=O)c2cccc(NC(=O)Nc3ccccc3)c2O[C@@H]1CN(C)Cc1ccc2c(c1)OCO2	-54	35	-9	.
CS/C(Nc1cccc(Cl)c1Cl)=C(/C#N)C(=O)c1cccs1	-192	94*	-6	0
Cc1cccc(C)c1OCC(=O)Nc1cccc(C(=O)O)c1	.	2	21	3

Screens: PubChem, Broad Institute
